From PubChem BioAssay
The full list was thinned out, with hits kept by preference.
TTR transcr act – increases transthyretin transcription | SH-SY5Y TTR promoter Gaussia luciferase, luminescence; 100% = recombinant luciferase protein wells | activation, % at 16.7 µM | 92,000 compounds, 1.3% hits | AID 1117267;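 active = activation above the mean of all tested compounds plus 3 SD, cut at about 9.5% in these data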;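 also: cells exposed to compounds for one day before reading; 0% = median of all test compound wells on the plate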
HuH7 TTR inh – counter-screen for TTR activators: TTR transcription inhibitors in HuH7 cells; shares compounds with TTR transcr act; HuH7 TTR promoter-Gaussia luciferase reporter, luminescence; inhibition, % at 16.7 µM; 1,100 compounds, 4% hits; AID 1117279;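 active = average inhibition above the solvent-only control wells' mean plus 3 SD, cut at about 15% in these data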;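 also: 0% = cells with DMSO only and 100% = cells with inhibitor control FD; inhibitors lower well luminescence so higher value means more inhibition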
TTR up confirm – confirmation of human transthyretin transcription activators; shares compounds with TTR transcr act; SHSY5Y TTR promoter Gaussia luciferase, luminescence; 100% = purified Lucia enzyme wells, no cells; activation, % at 16.7 µM; 1,100 tested, under 10 active; AID 1117280;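 active = mean activation above a set limit taken from the earlier primary screen, cut at about 11% in these data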;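 also: 0% = DMSO-treated cells and 100% = recombinant Lucia luciferase without cells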
* marks the source's active call; other numbers are inactive results.

`CCOC(=O)[C@@]12CCC3=C1N(CCC3)C(=O)[C@H](CC(=O)NCc1cccc3ccccc13)C2` gave TTR transcr act 1.
COc1ccc(C=NNC(=O)CCCC(=O)NN=Cc2ccc(OC)c(OC)c2)cc1OC was read as TTR transcr act 0.
For CCOC(=O)[C@]12CCCC=C1N(Cc1ccc(OC)cc1)C(=O)[C@@H]2CC(=O)NCC12CC3CC(CC(C3)C1)C2 the results were TTR transcr act 0.
`C=CCNCCCCOc1ccc(OCc2ccccc2)cc1` gave TTR transcr act 1.
CC1CCCCC1NS(=O)(=O)c1ccc(-n2cnnn2)cc1 (centres undefined) was read as TTR transcr act 0.
Screening CC1(C)OC2OC(C3COC(=O)O3)C(OC(=O)c3ccccc3)C2O1 (centres undefined) returned TTR transcr act 25*, HuH7 TTR inh -7 and TTR up confirm -1.
Screening CCCS(=O)(=O)N1CCN=C1SCc1cccnc1 returned TTR transcr act 15*, HuH7 TTR inh -7 and TTR up confirm 1.
`Cc1ccc(CC(=O)NC(C)CCc2ccccc2)cc1` (centres undefined) gave TTR transcr act 4.
Screening COC(=O)[C@]12C[C@H](CC(=O)NCc3ccc(OC)c(OC)c3)C(=O)N(CCC3=CCCCC3)C1=C[C@H](C1CCCC1)O[C@@H]2C returned TTR transcr act 1.
For CCOC(=O)Cc1csc(NC(=O)CCC(=O)O)n1 the results were TTR transcr act 2.
For CCOC(=O)C(Cc1ccccc1)P(=O)(OCC)OCC (centres undefined) the results were TTR transcr act 1.
Screening O=C1c2ccccc2C(=O)N1Cc1cccnc1 returned TTR transcr act -2.
For CCCNC(=O)c1ccc(SC)cc1OC the results were TTR transcr act 2.
C=CC(=O)NC1CCCCN(CC)C1=O (centres undefined) was read as TTR transcr act 4.
COC(=O)[C@]1(C)CN(C(=O)OC(C)(C)C)C2=C1C(=O)C[C@@](C)(C(=O)OC(C)(C)C)C2 was read as TTR transcr act -2.
Cc1ccc(C(=O)CNc2ccc(C)cc2C)cc1 was read as TTR transcr act 5.
COC(=O)[C@]12C[C@H](CC(=O)N3CCSCC3)C(=O)N(CCc3ccc(OC)c(OC)c3)C1=C[C@H](C(C)C)O[C@@H]2C1CC1 was read as TTR transcr act 9.
`COc1ccc2c3c([nH]c2c1)[C@]1(NCC3)C(=O)N(C)c2ccc(Cl)cc21` gave TTR transcr act 3.
CCCc1c(C(=O)NNc2ccccc2OC)cnn1-c1ccccc1 was read as TTR transcr act 12*, HuH7 TTR inh -9 and TTR up confirm 0.
For NC(=O)NCc1ccc(F)cc1 the results were TTR transcr act 0.
`CN(Nc1cccc(Cl)c1)c1cccc(Cl)c1` gave TTR transcr act 11*, HuH7 TTR inh -20 and TTR up confirm 0.
Screening COC(=O)Cn1nc(-c2ccccc2)c2cccc(C(F)(F)F)c21 returned TTR transcr act -1.
Screening CCOC(=O)C1CCN(S(=O)(=O)c2ccc3[nH]c(=O)oc3c2)CC1 returned TTR transcr act 1.
For CCCC[C@H]1C2CC(OC(=O)Nc3cccc(Br)c3)C(C2)[C@H]2CCCCN21 (some centres undefined) the results were TTR transcr act 0.
O=C1CC(c2ccc3c(c2)OCO3)N=C2N(Cc3ccc4c(c3)OCO4)C/C(=C/c3ccccc3)N12 (centres undefined) was read as TTR transcr act 0.
COc1ccc(/C=N\NC(=O)CCc2c(C)n[nH]c2C)c(OC)c1OC was read as TTR transcr act -1.
For CC(C)C[C@H]1CNC(=S)N1C[C@H]1CCCN1C[C@H](CC(C)C)N1C[C@H](Cc2ccc(O)cc2)N(CC2CCCCCC2)C1=S the results were TTR transcr act 25*, HuH7 TTR inh 9 and TTR up confirm -1.
`CCOC(=O)c1c(C)[nH]c(C)c1C(=O)COC(=O)c1sccc1C` gave TTR transcr act 11*, HuH7 TTR inh -16 and TTR up confirm 0.
Screening Cc1ccc(NC(=O)CSc2nc(N)cc(=O)[nH]2)cc1S(=O)(=O)N1CCCCCC1 returned TTR transcr act 1.
`NC(=O)CC(NC(=O)Cc1ccc(Cl)cc1)c1ccc(NC2CCCCCC2)c([N+](=O)[O-])c1` (centres undefined) gave TTR transcr act -2.
Screening CCC1(CC)Cc2ccccc2-c2[nH]c(=S)[nH]c(=O)c21 returned TTR transcr act 1.
For CCN1CCCCC(NC(=O)COCc2ccccc2)C1=O (centres undefined) the results were TTR transcr act -1.
